Only some compounds are listed: those with a hit (about 1.6% of all), similar ones and a draw of the others.
KCNQ2 pot – KCNQ2 (rat) channel potentiation. O88943. CHO-K1 KCNQ2, FluxOR thallium flux fluorescence; stronger effect = higher value. B-score at 10 µM. hit rate 0.54% among 310,000. AID 2239;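 active = fluorescence ratio B-score at least 3 SD of library B-scores, with initial fluorescence B-score within 3 of them, cut at about 5.3 in these data; same plate scores as AID 2156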;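 also: B-score of peak minus minimum over baseline fluorescence ratio after K+ and Tl+ stimulus; positive B-score means potentiation of KCNQ2 with more thallium influx and brighter signal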
Target sequence (O88943 whole entry, looked up): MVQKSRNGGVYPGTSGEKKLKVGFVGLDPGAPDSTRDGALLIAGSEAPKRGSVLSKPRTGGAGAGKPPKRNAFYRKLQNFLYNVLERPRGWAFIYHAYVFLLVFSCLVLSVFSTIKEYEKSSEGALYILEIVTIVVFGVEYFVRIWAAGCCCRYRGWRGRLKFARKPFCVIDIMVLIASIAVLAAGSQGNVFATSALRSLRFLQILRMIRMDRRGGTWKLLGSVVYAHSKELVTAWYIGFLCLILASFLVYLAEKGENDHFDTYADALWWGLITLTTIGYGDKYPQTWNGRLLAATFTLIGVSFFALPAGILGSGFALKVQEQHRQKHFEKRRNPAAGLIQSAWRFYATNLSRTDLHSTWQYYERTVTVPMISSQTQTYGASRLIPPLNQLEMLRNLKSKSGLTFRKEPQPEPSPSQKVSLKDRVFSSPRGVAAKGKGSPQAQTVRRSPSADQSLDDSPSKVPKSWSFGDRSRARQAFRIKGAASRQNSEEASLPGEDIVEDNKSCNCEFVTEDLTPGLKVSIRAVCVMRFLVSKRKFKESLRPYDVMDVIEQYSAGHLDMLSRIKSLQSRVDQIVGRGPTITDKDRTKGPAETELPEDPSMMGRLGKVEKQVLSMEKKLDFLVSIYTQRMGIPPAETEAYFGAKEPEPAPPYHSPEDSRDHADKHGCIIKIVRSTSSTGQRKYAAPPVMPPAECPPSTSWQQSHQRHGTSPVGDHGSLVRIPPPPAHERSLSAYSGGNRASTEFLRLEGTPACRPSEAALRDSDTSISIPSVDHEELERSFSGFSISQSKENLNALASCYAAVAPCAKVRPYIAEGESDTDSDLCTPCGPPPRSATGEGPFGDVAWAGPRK
KCNQ2 inh – blocks the rat KCNQ2 potassium channel; CHO-K1 KCNQ2, FluxOR thallium flux, 20 min; stronger effect = lower value; B-score at 10 µM; AID 2156; hit rate 1.1% among 310,000;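 active = fluorescence ratio B-score at most minus 3 library SDs, with starting brightness B-score within 2 library SDs, cut at about -5.5 in these data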
Numbers stand for hits; 0 = inactive; - = not tested or not shown.

SMILES	KCNQ2 pot	KCNQ2 inh
O=C(CSc1nc(O)cc(=O)n1-c1ccccc1)Nc1ccc2c3c(cccc13)CC2	0	0
COc1cc(CNCCc2c[nH]c3ccccc23)ccc1OCc1ccc(F)cc1	0	-7.2
O=C(Nc1ccccc1C(F)(F)F)c1ncn[nH]1	0	0
O=c1cc(N2CCCCC2)c(-c2ccccc2)nn1Cc1ccc(Cl)cc1Cl	0	-7.68
CSc1nc(-c2ccc(C)cc2)[nH]c1S(=O)(=O)c1ccccc1	-	0
COc1ccc(-c2ccc(NCCN3CCOCC3)nn2)cc1OC	0	0
CN(CCC#N)C(=O)CC1(Cc2ccccc2)CCOC(C)(C)C1 (stereo not given)	0	0
O=C(CN1CCc2ccccc2C1)Nc1ccc(F)cc1F	-	0
Cc1ccc(NC(=O)CSc2nn(-c3ccc(Cl)cc3)c(=S)s2)cc1S(=O)(=O)N(C)C	0	-7.14
Oc1ccc2ccccc2c1CN1CCN(C/C=C/c2ccccc2)CC1	0	0
N/C(=N\OC(=O)CCC1CCCC1)c1cccc([N+](=O)[O-])c1	5.8	0
C#CCOCCOCCOCCNc1nc(N2CCN(C(=O)C([C@@H](C)CC)n3cc(C(N)CO)nn3)CC2)nc(N2CCN(C(=O)[C@H](CCC(=O)O)n3cc(C(N)[C@H](C)CC)nn3)CC2)n1 (stereo not given in full)	0	0
CN(C)S(=O)(=O)c1cc(NC(=O)CSc2nn(-c3ccc(Cl)cc3)c(=S)s2)ccc1Cl	-	0
COc1ccccc1OCC(=O)N/N=C/c1c(O)ccc2ccccc12	0	-6
CCc1ccc2[nH]c(=O)c(C(c3nnnn3CC3CCCO3)N3CCCc4ccccc43)cc2c1 (stereo not given)	7.2	0
COc1ccc2oc(C(=O)N(Cc3ccco3)Cc3cccs3)c(C)c2c1	0	-5.77
COc1cccc(C(=O)O/N=C/c2ccc(Sc3ccc(C)cc3)nc2)c1	-	0
CCn1c2ccccc2c2cc(NC(=O)CN3CCCC3)ccc21	0	0
Cc1cc(OCC(=O)N2CCN(c3ccccn3)CC2)c(C)cc1Br	-	0
CCOc1ccc(N2CC(C(=O)Nc3ccccc3N3CCOCC3)CC2=O)cc1 (stereo not given)	0	0
O=C(N/N=C/C(Br)=C\c1ccccc1)c1cccs1	-	0
O=C(Nc1cc(Sc2nc3ccccc3s2)cc([N+](=O)[O-])c1)c1ccccc1	-	0
Cc1ccc(N2CC(C(=O)Nc3nc4ccc(S(C)(=O)=O)cc4s3)CC2=O)cc1 (stereo not given)	-	0
COc1cc(C(=O)N/C(=C/c2ccc(F)cc2)C(=O)NC(C(=O)O)c2ccccc2)cc(OC)c1OC (stereo not given)	-	0
COc1ccc2cc(C#N)c(SCC(=O)NNC(=O)Cc3ccccc3)nc2c1	0	-6.2
SMILES	KCNQ2 pot	KCNQ2 inh
CC(=O)c1ccc2c(c1)C1C=CCC1C(c1cc3c(cc1Br)OCO3)N2 (stereo not given)	0	-7.44
O=C(NCC(c1ccc(F)cc1)N1CCOCC1)c1cc(F)c(F)c(F)c1F (stereo not given)	-	0
CCOc1ccccc1NC(=O)COC(=O)CCOc1cc(C)ccc1C	0	0
CC(NC(=O)CCCCCCN1C(=O)c2ccccc2C1=O)c1ccc2c(c1)CCCC2 (stereo not given)	5.32	0
COc1cc2ccccc2cc1C(=O)Nc1sc2c(c1C(N)=O)CCN(C(C)C)C2	0	-5.9
Cc1ccc(-c2cc(-c3ccccc3)[nH]c(=S)c2C#N)cc1	0	0
CCCc1cc(C(=O)Nc2cc(OC)c(Cl)cc2OC)no1	0	0
Cc1cc(NC(=O)c2cn(C3CCCCC3)c(=O)c3c2c2ccccc2n3C)no1	0	-5.8
O=C(O)c1ccc(Nc2cc(Cl)c3nonc3c2[N+](=O)[O-])cc1	0	0
O=C(COc1ncnc2ccc(Br)cc12)N1CCOCC1	0	0
CCc1ccc(NC(=S)N(CCCN2CCOCC2)Cc2ccco2)cc1	6.6	0
O=C(Cn1c(=O)n(Cc2ccc3c(c2)OCO3)c(=O)c2ccccc21)N1CCCc2ccccc21	-	0
CC(SC1=Nc2ccccc2C2CC=NN12)C(=O)NC1(C#N)CCCCC1 (stereo not given)	0	-8.7
CCOC(=O)c1cccc(NC(=O)CSc2nncn2-c2ccccn2)c1	0	0
C/C(=C\C(=O)c1ccc(Br)cc1)Nc1ccc(Cl)cc1	-	0
CC1CCCCC1NC(=O)c1cccc(NC2=NC3CS(=O)(=O)CC3S2)c1 (stereo not given)	-	0
COCCN(Cc1cc2ccc(C)cc2[nH]c1=O)S(=O)(=O)c1ccccc1	0	0
Cc1onc(-c2ccccc2)c1CNC(=O)Nc1ccccc1	-	0
COc1ccc(NC(=O)c2ccccc2NC(=O)c2ccccc2)cc1	0	0
O=C(C[n+]1ccccc1)Nc1ccc(Oc2ccccc2)cc1	-	0
CC1(C)NC(=O)N(CC(=O)OCC(=O)NC(=O)c2ccccc2)C1=O	0	0
COc1cc(CNCc2cccc3ccccc23)cc(OC)c1	-	0
O=C(NCc1ccco1)C1CCCN(c2nnc(-n3cccc3)s2)C1 (stereo not given)	-	0
O=C(Nc1ccnn1C1CCN(CCCc2ccccc2)CC1)c1ccccc1Cl	0	0
Cc1ccc(NS(=O)(=O)c2ccc(-c3cnc(C4CC4)o3)cc2)c(C)c1	0	-5.7
SMILES	KCNQ2 pot	KCNQ2 inh
CC(C)c1ccc(Oc2cccc(C(=O)/C(C#N)=C/N(C)C)c2)cc1	0	-6.2
COc1ccccc1N1CCN(c2nc(C)cc(C)c2C#N)CC1	0	-5.9
C=CCN(CC=C)C(=O)c1ccc(OC2CCN(Cc3ccccn3)CC2)cc1	0	0
CN(C)/C=C(/C#N)C(=O)c1cccc(Oc2ccc(C(C)(C)C)cc2)c1	0	-7.8
CCN(CC(=O)Nc1ccccc1C(F)(F)F)C(=O)c1cc(-c2cccs2)nn1-c1ccccc1	-	0
O=C(NCCc1ccccc1)C1CCC(=O)N(Cc2cccc(C(F)(F)F)c2)C1 (stereo not given)	-	0
O=C(/C=C/c1ccc2c(c1)OCO2)NCCSCc1ccc(Cl)cc1Cl	0	-7.8
CCCCOc1ccc(Cl)cc1Nc1nc(NCCO)nc(N2CCCC2)n1	0	0
CCOC(=O)N1CCC(NC(=O)c2oc3c(C)c(C)ccc3c2C)CC1	0	-5.66
COc1ccc(/C=C(/C(=O)Nc2ccccc2C(=O)N2CCCC2)c2ccccc2)cc1	0	-6.6
COc1ccc2[nH]cc(CCNS(=O)(=O)Cc3ccccc3)c2c1	-	0
Cn1c2ccccc2c2c(C(=O)O)cn(C3CCCC3)c(=O)c21	-	0
Oc1c(Cl)cc(Cl)cc1/C=N/c1nc(-c2ccc(Cl)cc2)cs1	0	0
COc1ccc(C(=O)N2CCOC2CNC(=O)C(=O)NCCc2ccc(OC)c(OC)c2)cc1 (stereo not given)	0	0
COc1cccc(N2CCN(c3ncnc4c3[nH]c3ccc(F)cc34)CC2C)c1 (stereo not given)	0	-11
Cc1ccc(S(=O)(=O)N(C)c2ccccc2C(=O)Nc2c(F)cccc2F)cc1	0	-5.9
C=CCOC(=O)C1=C(C)NC(SCC(=O)OCC)=C(C#N)C1c1ccc(O)c(OC)c1 (stereo not given)	0	-8.1
C=CCc1c(NCCO)nc(C)[nH]c1=O	-	0
CN(C)S(=O)(=O)c1cccc(C(=O)Nc2ccccc2Cl)c1	0	0
O=C(NCCc1cn2ccccc2n1)C1CCCCC1	0	0
O=C(NCC(c1ccco1)N1CCc2ccccc21)C(=O)Nc1ccccc1F (stereo not given)	-	0
Cn1c(=O)c2c(nc(Br)n2Cc2ccccc2Cl)n(C)c1=O	-	0
CN(C(=O)CC(NC(=O)c1ccccc1Cl)c1ccccc1)c1ccccc1 (stereo not given)	0	-5.66
CCCCC1(Cc2ccc([N+](=O)[O-])cc2)C(=O)N(c2ccccc2)N(c2ccccc2)C1=O	0	-6
COC(=O)Cn1c(=O)c2c(nc(Br)n2Cc2ccccc2Cl)n(C)c1=O	0	-5.84
CCn1c(SCC(=O)NC2=NCCS2)nnc1C(C)NC(=O)c1ccccc1Br (stereo not given)	0	0
Cc1c(CN2CCC(n3nccc3NC(=O)C3CCOC3)CC2)[nH]c2ccccc12 (stereo not given)	0	0
CC(=O)N1CCN(C(=O)c2ccc(OC3CCN(CCc4ccccc4)CC3)cc2)CC1	0	0
COc1ccccc1/C=N\NC(=O)c1ccc(COc2ccc(C)c(C)c2)o1	-	0
CCOc1ccc2nc(N3C(=O)/C(=C/c4ccc(Cl)cc4)NC3=S)sc2c1	15	0

Source: PubChem BioAssay
